LANA-H2A inh: blocks KSHV LANA binding to histone H2A/H2B; inhibition, % (concentration not given with the values); AID 2629; cell-free LANA-H2A/H2B peptide, fluorescence polarization; 0.6% of 320,000 active; in the data active means inhibition mostly above about 10%, no sharp cut-off; inactive means mostly below about 6.7%
ABHD5 PLIN5 PPI: blocks binding of human ABHD5 to perilipin-5 | Q00G26+Q8WTS1 | Split G. princeps luciferase complementation, luminescence, 4 h | inhibition, % at 4 µM | 0.78% of 360,000 active;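 active means inhibition above the mean inhibition across every tested compound plus 3 SD, cut at about 22% in these data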;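 further: 0% = DMSO only wells and the 100% control is not disclosed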
Target sequence (Q00G26 whole entry, looked up): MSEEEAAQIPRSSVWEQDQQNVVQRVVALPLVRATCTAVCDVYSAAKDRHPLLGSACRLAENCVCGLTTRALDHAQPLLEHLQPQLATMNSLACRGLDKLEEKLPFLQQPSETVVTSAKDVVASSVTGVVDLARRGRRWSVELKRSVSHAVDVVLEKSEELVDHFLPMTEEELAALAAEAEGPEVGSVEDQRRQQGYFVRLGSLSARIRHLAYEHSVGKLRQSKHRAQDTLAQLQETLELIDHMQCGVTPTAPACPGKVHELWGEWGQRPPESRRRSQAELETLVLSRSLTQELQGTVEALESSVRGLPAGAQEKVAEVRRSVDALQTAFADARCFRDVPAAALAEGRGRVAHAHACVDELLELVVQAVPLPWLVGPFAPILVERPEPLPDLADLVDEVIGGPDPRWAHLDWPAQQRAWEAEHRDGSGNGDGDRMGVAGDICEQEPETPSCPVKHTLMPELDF
Target sequence (Q8WTS1 whole entry, looked up): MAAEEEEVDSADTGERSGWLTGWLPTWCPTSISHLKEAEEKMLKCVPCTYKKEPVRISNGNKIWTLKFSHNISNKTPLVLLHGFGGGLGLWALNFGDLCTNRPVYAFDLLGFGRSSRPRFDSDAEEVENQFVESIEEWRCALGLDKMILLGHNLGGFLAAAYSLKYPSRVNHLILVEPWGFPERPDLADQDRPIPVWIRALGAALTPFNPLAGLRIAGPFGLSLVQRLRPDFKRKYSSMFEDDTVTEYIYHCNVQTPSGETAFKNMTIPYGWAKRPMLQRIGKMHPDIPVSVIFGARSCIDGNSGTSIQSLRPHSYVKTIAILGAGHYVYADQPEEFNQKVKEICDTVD
ALR H2O2 inh: blocks human ALR sulfhydryl oxidase activity. P55789. purified ALR, DTT oxidation, H2O2 HRP-luminol luminescence. inhibition, % (test concentration not listed). 3.8% of 290,000 active. AID 485317;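 active means mean replicate inhibition above about 79%, with every replicate also reaching it, limit read from the data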
PRMT1 inh: PRMT1 (human) inhibition, primary screen | Q99873 | recombinant PRMT1, activity-based probe fluorescence polarization | inhibition, % at 2.79 µM | 1.3% of 370,000 active;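 active means inhibition above about 21% made by adding two undisclosed values, limit read from the data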
rCAG RNA binder: binds r(CAG) RNA repeats | r(CAG) RNA repeat, TO-PRO-1 dye displacement fluorescence | inhibition, % at 3 µM | 1.3% of 370,000 active;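 active means inhibition above the plate cutoff, the mean of all test compounds on that plate plus 3 SD, cut at about 35% in these data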;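 further: 0% = DMSO alone and 100% = 100 µM mitoxantrone as full dye displacement; higher means more dye released from RNA so lower well fluorescence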
Rtt109 HAT inh: C. albicans Rtt109 histone acetyltransferase inhibition | inhibition, % at 34.9 µM | 0.16% of 330,000 active | AID 540336 | purified Rtt109/Vps75, ThioGlo CoA-SH fluorescence, 4 h;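 active means inhibition of at least 50% in every replicate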
rCAG bind conf: r(CAG) RNA repeat binding, confirmation; shares compounds with rCAG RNA binder; TO-PRO-1 dye displacement fluorescence; inhibition, % at 3 µM; 70% of 4,300 active;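 active means inhibition above a per-plate cutoff, the mean inhibition of sample wells plus 3 SD, cut at about 35% in these data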;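 further: loss of TO-PRO-1 fluorescence as compound displaces dye from 1x1 AA loop RNA; 0% = DMSO only wells and 100% = 100 µM mitoxantrone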
dCAG dye counter: disrupts DNA CAG TO-PRO-1 complex, flagging rCAG hits. shares compounds with rCAG RNA binder. d(CAG) DNA oligo TO-PRO-1 dye displacement, fluorescence. inhibition, % at 3 µM. 94% of 4,300 active. AID 652068;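 active means inhibition above its plate's cutoff, the mean test-well inhibition plus 3 SD, cut at about 4.8% in these data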;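 further: 0% = DNA dye mix with DMSO and 100% = 100 µM mitoxantrone; hits displace the dye from DNA and so lower well fluorescence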
DNA CAG DR: counter-screen for rCAG binders: inhibitors of DNA CAG TO-PRO-1 complex. shares compounds with rCAG RNA binder. IC50, µM. DNA CAG/GTC duplex TO-PRO-1 dye displacement fluorescence. 20% of 250 active; in the data active means IC50 below about 10 µM
Active calls of the source: *; i = inactive; x = no result shown. This is a sample that favours compounds with a hit; in the whole collection about 5.9% have one here.

SMILES	LANA-H2A inh	ABHD5 PLIN5 PPI	ALR H2O2 inh	PRMT1 inh	rCAG RNA binder	Rtt109 HAT inh	rCAG bind conf	dCAG dye counter	others
Cc1ccc(O)c(Nc2nc(-c3ccccc3)nc3ccccc23)c1	1.8	2.1	-2.3	-1.8	19.4	8.0	x	x
CCc1nnc(NS(=O)(=O)c2ccc(N/C=C\C(=O)c3ccc(F)cc3)cc2)s1	3.5	-5.1	12.7	2.7	48.5*	7.8	61.2*	23.0*
CCCC(NC(=O)CCc1c(C)c2cc3c(-c4ccccc4)coc3cc2oc1=O)C(=O)O (stereo not drawn)	-3.0	-2.9	1.9	8.1	36.3*	4.8	40.6*	10.9*
CCc1nnc(NS(=O)(=O)c2ccc(NC(=O)CCC(=O)O)cc2)s1	6.4	4.2	x	1.9	-2.2	0.6	x	x
Cc1ccc2cc(CN(Cc3ccc4c(c3)OCO4)Cc3nnnn3Cc3ccco3)c(=O)[nH]c2c1	-4.5	13.6	-8.1	4.8	5.6	-1.9	x	x
Cc1cc(/C=C(\C#N)c2nnc(N3CCOCC3)n2-c2ccccc2)c(C)n1-c1ccccc1	7.7	x	-2.4	x	x	x	x	x
NS(=O)(=O)c1ccc(NC(=O)CSC2CCCCC2)cc1	-6.0	-11.7	-10.4	-3.1	-0.2	0.9	x	x
COc1cccc(C2c3[nH]c4ccccc4c3C[C@H]3C(=O)N(C4CC4)CC(=O)N23)c1 (stereo partly drawn)	2.1	6.3	2.9	1.2	4.1	-3.5	x	x
O=C(O)c1ccc(CSc2nc(-c3ccccc3)cc(C(F)(F)F)n2)cc1	7.7	0.6	4.2	4.1	54.9*	6.1	55.6*	12.7*
NC(Cc1ccc(O)cc1)C(=O)NN=Cc1ccccc1Cl (stereo not drawn)	x	x	x	-6.1	5.6	x	x	x
COc1ccc(NC(=O)Nc2ccc3c(c2)C(=O)N([C@H](C)CO)C[C@H](C)[C@H](CN(C)Cc2ccc(C(=O)O)cc2)OCCCC[C@@H](C)O3)cc1	x	-6.6	x	-6.2	36.9*	x	41.5*	10.4*
COc1ccccc1C(=O)CSc1nnc(-c2ccncc2)n1-c1ccc(Cl)cc1	x	x	x	-0.1	4.2	x	x	x
O=C1CC(Nc2ccc(N3CCOCC3)cc2)C(=O)N1Cc1ccccc1 (stereo not drawn)	-1.4	-20.7	97.5*	12.3	34.6*	-3.1	7.6	6.9*
CCCS(=O)(=O)NC(=O)C1(C)CCCN(C(=O)c2ccc(OC)cc2)C1 (stereo not drawn)	x	-3.0	x	-4.0	2.1	x	x	x
COc1ccc(COC(=O)CCCN=C2NS(=O)(=O)c3ccccc32)cc1F	x	5.6	x	-4.2	4.5	x	x	x
CC(C)=CCC/C(C)=C/C[C@]12C[C@H](C(=O)O)N(C(=O)OC(C)(C)C)[C@@H]1N(C(=O)OC(C)(C)C)c1ccccc12	x	x	x	6.2	x	x	x	x
C=CCCC(=O)Nc1nc(C)c(-c2csc(Nc3cc(Cl)ccc3OC)n2)s1	-0.9	-9.2	-9.9	3.0	26.8	-1.6	x	x
O=C(NCc1n[nH]c(=S)n1-c1ccc(Cl)c(Cl)c1)c1ccc(S(=O)(=O)N2CCCCC2)cc1	0.3	-6.6	89.2*	23.3*	36.3*	7.1	29.8	10.6*
CCOC(=O)[C@@H]1CSCCS(=O)(=O)N1Cc1ccc(C(F)(F)F)cc1	x	x	x	-3.2	0.6	x	x	x
C[C@H](CO)N1C[C@H](C)[C@H](CN(C)C(=O)C2CCCCC2)OCc2cnnn2CCCC1=O	x	x	x	-0.5	2.8	x	x	x
COc1cccc(CNS(=O)(=O)c2cc3c(cc2Br)CC(C)N3C(C)=O)c1 (stereo not drawn)	x	x	x	1.1	3.2	x	x	x
CC1(C(=O)NS(=O)(=O)Cc2cccc(Cl)c2)CCN1C(=O)C1(c2ccc(Cl)cc2)CC1 (stereo not drawn)	x	-3.3	x	-1.9	54.4*	x	44.7*	11.5*
CN1C(=O)c2cccc(NCCCN3C(=O)c4ccccc4C3=O)c2C1=O	-5.1	1.8	-4.8	-3.5	-6.4	x	x	x
COC(=O)c1c(N2C(=O)Nc3ccccc3N2O)sc2c1CCCC2	-6.6	0.0	9.0	2.3	40.4*	9.4	36.1*	8.4*
CC(C)(C)c1ccc(C(=O)N/C(=C\c2cccc([N+](=O)[O-])c2)C(=O)Nc2cccc(C(=O)O)c2)cc1	-6.4	0.7	1.2	1.3	84.2*	-1.6	74.8*	44.3*
SMILES	LANA-H2A inh	ABHD5 PLIN5 PPI	ALR H2O2 inh	PRMT1 inh	rCAG RNA binder	Rtt109 HAT inh	rCAG bind conf	dCAG dye counter	others
Nc1nc2c(ncn2[C@@H]2O[C@H](C(=O)NCCc3c[nH]c4ccccc34)[C@@H](O)[C@H]2O)c(=O)[nH]1	x	x	x	-2.6	2.1	x	x	x
O=C(C[C@H]1C/C=C\CC[C@@H](Cc2ccc(F)cc2)C(=O)O[C@H](c2ccccc2)CNC1=O)N[C@H](CO)Cc1ccccc1	x	-4.4	-1.3	0.3	4.2	-1.4	x	x
CC(C)N1C(=O)CCC1C(=O)N1CCN(c2ccc(F)cc2)CC1 (stereo not drawn)	6.2	1.1	x	-2.2	-1.1	-2.9	x	x
Cc1cccc(NC2=Nc3ccccc3N3C2=Nc2c(c(C)nn2-c2ccccc2)C3c2ccc(O)c(O)c2)c1 (stereo not drawn)	3.9	-2.4	1.2	3.6	57.1*	1.4	48.5*	34.1*
O=C(O)c1ccc(CSc2nc(-c3ccc(Cl)cc3)cc(C(F)(F)F)n2)cc1	-10.6	13.0	-3.4	-3.3	1.6	29.4	x	x
Cc1ccc2c(c1)c1c(n2CC(O)Cn2ccnc2C)C(=O)CCC1 (stereo not drawn)	-1.0	-0.3	-1.6	0.9	6.2	-49.0	x	x
NC(=O)CC(NC(=O)c1ccc(Br)cc1)c1ccc(N2CCCCCCC2)c([N+](=O)[O-])c1 (stereo not drawn)	-6.9	-4.1	3.9	-1.4	6.6	2.6	x	x
Cc1ccc(S(=O)(=O)Nc2ccccc2C(=O)OC(C)C(=O)Nc2ccc3ccccc3c2)cc1[N+](=O)[O-] (stereo not drawn)	3.5	-6.4	0.3	-0.8	38.8*	3.9	42.3*	16.5*
COc1ccccc1/C=C/C=C1N=C(/C=C/c2ccc(Cl)cc2)OC/1=O	0.7	-1.7	2.9	-0.2	54.4*	-0.6	37.4*	10.1*
COc1ccc(C2=NN(C(=O)COC(=O)c3ccc(NC(=O)CC#N)cc3)C(c3ccco3)C2)cc1 (stereo not drawn)	8.4	-0.5	-6.0	-3.1	34.8*	10.7	23.2	17.5*
Cc1ccc(Cc2c(-c3cccc(Cl)c3)nc3ccc(C)cn23)cc1	x	5.2	x	-2.3	4.5	x	x	x
COc1ccc([C@H]2C[C@H](O)[C@@H](n3cc(-c4ccc(F)cc4)nn3)CN2C(=O)c2cccs2)cc1	x	2.3	x	4.7	3.9	x	x	x
COC(=O)Cn1c(=O)c2c(n(Cc3ccccc3)c1=O)N/C(=C/c1ccc(OC)cc1)C2=O	-1.9	-4.0	18.2	2.5	74.6*	19.6	79.3*	33.7*	DNA CAG DR=4.02*
COC(=O)c1sc(-c2ccccc2)cc1NC(C)=O	7.0	1.2	2.1	-2.9	-2.3	2.2	x	x
Cc1cc(/C=C2\SC(=S)NC2=O)c(C)n1-c1ccc(O)cc1	-1.0	3.2	5.9	-5.4	48.8*	11.4	42.5*	14.3*

Screens (PubChem BioAssay)
